Here are results for 16 molecules from PubChem BioAssay (NCATS).

Structures are written as SMILES. Records with an inconclusive call do not appear. The source made the active and inactive calls. Unless noted, calls follow the shape of the dose curve; as a rule, active = well fitted curve in the direction sought with a large enough effect; inconclusive = small, poorly fitted or top-dose-only effect, or another doubt; inactive = no such curve, though single readings can be large; an effect the other way counts as inactive or inconclusive.

The nature of experiment [1]: qHTS for differential inhibitors of proliferation of Plasmodium falciparum line 7G8 (AID 1815).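 Also: parasite growth measured after three days of incubation.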 Also: potency is read from the fitted curve at half-maximal effect.
Experiment [2] in a line: qHTS for differential inhibitors of proliferation of Plasmodium falciparum line GB4 (AID 1816).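 Also: parasite growth measured after 72 h incubation.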 Also: potency is read from the fitted curve at half-maximal effect. The settings on record: Potency: Plasmodium falciparum GB4 proliferation inhibition. (In general: Quantitative high-throughput screening tests each substance at several concentrations.)
Experiment [3] is described as follows: qHTS for differential inhibitors of proliferation of Plasmodium falciparum line 3D7 (AID 1876). Also: potency is read from the fitted curve at half-maximal effect.
Experiment [4] is described as follows: qHTS for differential inhibitors of proliferation of Plasmodium falciparum line D10 (AID 1877).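 Also: parasites grown with compound for 72 h before DNA staining.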 Also: potency is read from the fitted curve at half-maximal effect.
The nature of experiment [5]: qHTS for differential inhibitors of proliferation of Plasmodium falciparum line Dd2 (AID 1882). Also: nearly all actives have a fitted effect of over 65% in size. Also: potency is read from the fitted curve at half-maximal effect. The settings on record: Potency: Plasmodium falciparum Dd2 proliferation inhibition. A digest of the protocol:
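SYBR Green I DNA fluorescence read-out, ex 485/em 535 nm. Signals were normalized to 0.29 uM artemisinin and DMSO wells, then corrected using vehicle-only plates flanking each stack. Parasite growth ran 72 h in erythrocytes before lysis.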

Experiment [6] can be described thus: qHTS for differential inhibitors of proliferation of Plasmodium falciparum line W2 (AID 1883).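 Also: parasites grown with compound for 72 h before lysis and staining.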 Also: potency is read from the fitted curve at half-maximal effect. The settings on record: Potency: Plasmodium falciparum W2 proliferation inhibition.
A short description of experiment [7]: qHTS for differential inhibitors of proliferation of Plasmodium falciparum line HB3 (AID 1886).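 Also: parasites grown with compound for 72 h before SYBR Green readout.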 Also: potency is read from the fitted curve at half-maximal effect. The settings on record: Potency: Plasmodium falciparum HB3 proliferation inhibition.
The target of experiment [8] is Ferritin light chain (Equus caballus) (UniProt P02791). Nature of the experiment: qHTS Validation Assay for Identification of Novel General Anesthetics (AID 2323). Also: series mostly up to about 77 µM. In outline:
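Normalized fluorescence response, scaled between free 1-AMA and 1-AMA/apoferritin complex, fitted to a four-parameter Hill equation for concentration-effect values. Binding mix: 10 uM horse-spleen apoferritin, 50% saturated 1-AMA in PBS; read 380/535 nm after 10 min.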

Experiment [9] in a line: qHTS Assay for Modulators of Human Peripheral Myelin Protein 22 (PMP22) Expression/Activity (AID 1967; active = well fitted curve in the direction sought with a large enough effect in the signal ratio; the % refers to the signal ratio). A digest of the protocol:
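Engineered MSC80 cells, Pmp22-promoter green and EF-alpha red luciferase reporters; 24h compound treatment at 37 °C. Concentration-response fits on green, red and ratio signals, each overlap-corrected, with %Activity normalized to untreated wells.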

Sequence of Ferritin light chain (Equus caballus) (P02791 2-175 limits assumed): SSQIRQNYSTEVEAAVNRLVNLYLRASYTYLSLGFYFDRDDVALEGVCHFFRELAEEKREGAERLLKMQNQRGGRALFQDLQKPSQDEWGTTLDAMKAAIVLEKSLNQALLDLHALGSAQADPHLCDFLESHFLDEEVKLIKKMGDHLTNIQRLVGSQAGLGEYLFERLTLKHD

On to `CN(C)CCCN1c2ccccc2CCc2ccc(Cl)cc21`, for which the Potency in [1] was 5.01 µM (active); in experiment [2] it was 5.01 µM (active); in [3], 10 µM (active); in [4], 11.2 µM (active); in [5], 7.94 µM (active); in [6] it was 5.01 µM (active). In addition, the Potency in experiment [7] is 10 µM (active).
On to `CCOC(=O)C(C)(C)Oc1ccc(Cl)cc1`, for which the Potency result in experiment [1], in experiment [2], in experiment [3], in [4], in experiment [5] and in experiment [6] was “inactive” in each case. Also, in [7], the Potency entry is “inactive”.
Take `CN(Cc1cnc2nc(N)nc(N)c2n1)c1ccc(C(=O)N[C@@H](CCC(=O)O)C(=O)O)cc1`: the Potency in experiment [1] was 0.126 µM (active); in [2], 0.0398 µM (active); in [3], 0.0708 µM (active); in experiment [4], 0.0398 µM (active); in experiment [5], 0.0794 µM (active); in [6], 0.0398 µM (active). Further, the Potency in experiment [7] is 0.0708 µM (active).
`CCCCc1oc2ccccc2c1C(=O)c1cc(I)c(OCCN(CC)CC)c(I)c1`: the Potency in experiment [1] was 2.82 µM (active); in experiment [2], 2.51 µM (active); in experiment [3] it was 2.82 µM (active); in experiment [4], 7.08 µM (active); in [5], 6.31 µM (active); in experiment [6], 2.24 µM (active). Further, in experiment [7], the Potency was 3.98 µM (active).
As to `CN1CCN(CCCN2c3ccccc3Sc3ccc(Cl)cc32)CC1`, the Potency in experiment [1] was 5.01 µM (active); in [2] it was 10 µM (active); in experiment [3], 6.31 µM (active); in experiment [4], 12.6 µM (active); in experiment [5] it was 11.2 µM (active); in experiment [6], 4.47 µM (active). For the same molecule, the Potency in experiment [7] was 12.6 µM (active). Also, the Potency entry in experiment [8] was “inactive”.
Consider `OCCN(CCO)c1nc(N2CCCCC2)c2nc(N(CCO)CCO)nc(N3CCCCC3)c2n1`, for which the Potency was 2 µM (active) in experiment [1]; 2.82 µM (active) in [2]; 3.98 µM (active) in experiment [3]; 7.94 µM (active) in experiment [4]; 6.31 µM (active) in experiment [5]; 2.82 µM (active) in [6]. In addition, in [7], the Potency is 3.55 µM (active).
Consider `CN(C)c1nc(N(C)C)nc(N(C)C)n1`, for which the Potency result in [1], in [2], in experiment [3], in experiment [4], in experiment [5] and in [6] was “inactive” throughout. Besides, the Potency result in experiment [7], in experiment [9] and in experiment [8] was “inactive” throughout.
As for `COc1cc2nc(N3CCN(C(=O)c4ccco4)CC3)nc(N)c2cc1OC`, the Potency in experiment [1] was 7.94 µM (active); in experiment [2] it was 12.6 µM (active); in experiment [3], 8.91 µM (active); in [4] it was 10 µM (active); in [5] it was 7.94 µM (active); in [6] it was 5.01 µM (active). Besides, the Potency in experiment [7] was 10 µM (active). The Potency result in experiment [8] is “inactive”.
As to `CN1CCC(=C2c3ccccc3C=Cc3ccccc32)CC1`, the Potency in [1] was 5.01 µM (active); in experiment [2] it was 8.91 µM (active); in experiment [3], 11.2 µM (active); in [4], 12.6 µM (active); in [5], 5.01 µM (active); in [6], 2.82 µM (active). Also, the Potency in experiment [7] is 11.2 µM (active). For the same molecule, in [8], the Potency entry was “inactive”.
Take `Cc1cn([C@H]2C=C[C@@H](CO)O2)c(=O)[nH]c1=O`: the Potency entry in experiment [1], in experiment [2], in experiment [3], in experiment [4], in [5] and in experiment [6] was “inactive” in each case. The Potency entry in experiment [7] and in [8] was “inactive” throughout.
On to `CC(C)(Oc1ccc(C2CC2(Cl)Cl)cc1)C(=O)O` (stereo not drawn), for which the Potency result in experiment [1], in experiment [2], in experiment [3], in experiment [4], in experiment [5] and in experiment [6] was “inactive” throughout. For the same molecule, the Potency entry in experiment [7] and in experiment [8] was “inactive” each time.
`COc1cc2nc(N3CCN(C(=O)C4COc5ccccc5O4)CC3)nc(N)c2cc1OC` (stereo not drawn): the Potency in experiment [1] is 2.24 µM (active); in experiment [2], 3.16 µM (active); in experiment [3], 2.82 µM (active); in experiment [4] it was 2.51 µM (active); in [5], 11.2 µM (active); in experiment [6], 1.12 µM (active). Besides, in experiment [7], the Potency was 2.82 µM (active). Besides, the Potency entry in [8] was “inactive”.
As to `Cn1cnc2c1c(=O)[nH]c(=O)n2C`, the Potency entry in experiment [1], in experiment [2], in experiment [3], in [4], in [5] and in experiment [6] was “inactive” each time. Besides, the Potency result in experiment [7] and in experiment [8] was “inactive” throughout.
Take `NC(=O)NO`: the Potency result in experiment [1], in experiment [2], in [3], in [4], in experiment [5] and in [6] was “inactive” in each case. For the same molecule, the Potency result in experiment [7] and in experiment [8] was “inactive” each time.
For `COc1ccc2[nH]cc(CCNC(C)=O)c2c1`, the Potency entry in experiment [1], in [2], in [3], in experiment [4], in experiment [5] and in experiment [6] was “inactive” each time. Also, the Potency entry in [7] and in experiment [8] was “inactive” in each case.
In the case of `O=C(Nc1ccc([N+](=O)[O-])cc1Cl)c1cc(Cl)ccc1O`, the Potency in experiment [1] is 1 µM (active); in [2], 0.708 µM (active); in experiment [3] it was 0.794 µM (active); in experiment [4], 1 µM (active); in experiment [5], 1.41 µM (active); in experiment [6] it was 0.794 µM (active). The Potency in experiment [7] was 0.794 µM (active).
